# Source: PubChem BioAssay (NCATS)
# Records with an inconclusive call do not appear. Activity calls are given as the source filed them. Unless noted, calls come from the whole dose curve; as a rule, active = well fitted curve in the direction sought with a large enough effect; inconclusive = small, poorly fitted or top-dose-only effect, or another doubt; inactive = no such curve, though single readings can be large; an effect the other way counts as inactive or inconclusive.
# Legend:
# [1] = target: Pyruvate kinase PKM (Homo sapiens) (UniProt P14618); experiment: qHTS Assay for Activators of Human Muscle Pyruvate Kinase (AID 954; active = well fitted curve in the direction sought with a large enough effect, not every such curve was filed as active)
# Method in brief: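 Screening used highly purified human pyruvate kinase M2 under submaximal activity, with PEP at its Km and ADP below Km. After an hour at room temperature, ATP was read by luciferase luminescence.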
# [2] = MultiTox-Fluor Cytotoxicity Assay - LYMP1-001 - Dead Cells (AID 946)
# Method in brief: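 In this qHTS, 15 uM tetraoctylammonium bromide defined 100% and DMSO defined basal activity. Lymphoblastoid cells (LYMP1-001, 2500 per well) received compound for 16 hr at 37 C before a fluorogenic dead-cell substrate readout at 485/520 nm.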
# [3] = MultiTox-Fluor Cytotoxicity Assay - LYMP1-001 - Live Cells (AID 947)
# [4] = Cell Viability - LYMP1-002 - Assay at 16 hr (AID 948)
# From the text: NIH Chemical Genomics Center [NCGC]
# NIH Molecular Libraries Screening Centers Network [MLSCN]
# National Institutes of Environmental Health Sciences [NIEHS]
# National Toxicology Program [NTP]
# We have developed a 1536-well cell-based assay for quantitative high throughput screening (qHTS) against a number of cell lines to determine in vitro cytotoxicity of small molecules. This particular assay uses a human lymphoblastoid cell line (LYMP1-002) purchased from Coriell Institute for Medical Research.
# NCGC Assay Protocol Summary:
# The CellTiter-Glo luminescent cell viability assay (Promega) is a homogeneous method to measure the number of viable cells in culture. The end point readout of this assay is based on quantitation of intracellular ATP, an indicator of metabolic activity, using the luciferase reaction. Luciferase catalyzes the oxidation of beetle Luciferin to oxyluciferin and light in the presence of ATP. The luminescent signal is proportional to amount of ATP present.
# Using the CellTiter-Glo luminescent cell viability assay, the amount of cellular ATP was measured in the lymphoblastoid cell line with complete culture medium following compound treatment for 16 hours. The assay was performed in opaque white Kalypsys 1536-well plates. In the screen, tetraoctylammonium bromide was used as positive control. Library compounds were measured for their ability to cause acute toxicity in the cell line, as reflected by a decrease in intracellular ATP levels, in a concentration-dependent manner. […] AC50 values were determined from concentration-response data modeled with the standard Hill equation.
# qHTS protocol for CellTiter Glo lymphoblastoid cellular assay
# [Step] [Parameter] [Value] [Description]
# 1. Reagent; 5 uL; 2500 lymphoblastoid cells/well
# 2. Time; 5 hr; 37 C incubation
# 4. Controls; 23 nL; Tetraoctylammonium bromide 6.4pM to 92 uM
# 5. Time; 16 hr; 37 C incubation
# 6. Reagent; 5 uL; CellTiter Glo reagent
# 7. Time; 30 min; Room Temperature
# 8. Detection; Luminescence; Viewlux plate reader
# Keywords: cell viability, cytotoxicity, lymphoblastoid cell line, luminescence, NTPHTS, NTPHTS_NCGC, NIEHS, DSSTox, MLSMR, MLSCN, NIH Roadmap, qHTS, NCGC
# [5] = MultiTox-Fluor Cytotoxicity Assay - LYMP1-002 - Live Cells (AID 955)
# Method in brief: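 After 16 h compound exposure at 37 C, live LYMP1-002 lymphoblastoid cells (2500/well) were quantified by cleavage of cell-permeant GF-AFC substrate, read at 405/510 nm after 60 min. Concentration-response fitted with Hill equation for AC50.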
# [6] = MultiTox-Fluor Cytotoxicity Assay - LYMP1-002 - Dead Cells (AID 960); note: nearly all actives have a fitted effect of over 60% in size
# Method in brief: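 Dead-cell fluorescence (Ex/Em 485/520) after 16 h compound exposure at 37 C of LYMP1-002 lymphoblastoid cells in complete medium; AC50 by Hill equation, with data scaled between DMSO and 15 uM tetraoctylammonium bromide.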
# [7] = MultiTox-Fluor Cytotoxicity Assay - LYMP1-003 - Dead Cells (AID 961); note: nearly all actives have a fitted effect of over 70% in size
# Method in brief: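 Acute toxicity is scored as increased dead-cell protease activity in human lymphoblastoid LYMP1-003 cells after 16 h compound exposure in complete culture medium. Activity is normalized to DMSO basal and 15 uM tetraoctylammonium bromide as full response.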
# [8] = MultiTox-Fluor Cytotoxicity Assay - LYMP1-003 - Live Cells (AID 962);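 note: cells exposed to compound for 16 hours at 37 °C; cytotoxic hits lower the live-cell protease signal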
# Method in brief: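 Live-cell protease activity (GF-AFC substrate, 405/510 nm, 60 min at room temperature) after 16 h, 37 C compound exposure of human lymphoblastoid LYMP1-003 cells; concentration-response fitted to the Hill equation for AC50.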
# [9] = Cell Viability - LYMP1-003 - Assay at 24 hr (AID 963)
# Method in brief: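 Concentration-response qHTS: ATP loss measured by CellTiter-Glo luminescence after 24 h compound exposure at 37 C. Cells were LYMP1-003 human lymphoblastoid, 2500 per well. AC50 derived via standard Hill equation modeling.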
# [10] = target: Pyruvate kinase (Leishmania mexicana) (UniProt Q27686); experiment: qHTS Validation Assay for Activators of Leishmania Mexicana Pyruvate Kinase (AID 959)
# Method in brief: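 Compounds are tested as eight-point concentration series. Reactions contain 0.2 nM LmPYK E451W, 0.5 mM PEP, 0.1 mM ADP, 7 mM MgCl2 and 50 mM KCl at pH 7.2, run 1 h at room temperature, then read by PKLight luminescence.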
# Pyruvate kinase PKM (Homo sapiens), sequence (P14618 whole entry, looked up): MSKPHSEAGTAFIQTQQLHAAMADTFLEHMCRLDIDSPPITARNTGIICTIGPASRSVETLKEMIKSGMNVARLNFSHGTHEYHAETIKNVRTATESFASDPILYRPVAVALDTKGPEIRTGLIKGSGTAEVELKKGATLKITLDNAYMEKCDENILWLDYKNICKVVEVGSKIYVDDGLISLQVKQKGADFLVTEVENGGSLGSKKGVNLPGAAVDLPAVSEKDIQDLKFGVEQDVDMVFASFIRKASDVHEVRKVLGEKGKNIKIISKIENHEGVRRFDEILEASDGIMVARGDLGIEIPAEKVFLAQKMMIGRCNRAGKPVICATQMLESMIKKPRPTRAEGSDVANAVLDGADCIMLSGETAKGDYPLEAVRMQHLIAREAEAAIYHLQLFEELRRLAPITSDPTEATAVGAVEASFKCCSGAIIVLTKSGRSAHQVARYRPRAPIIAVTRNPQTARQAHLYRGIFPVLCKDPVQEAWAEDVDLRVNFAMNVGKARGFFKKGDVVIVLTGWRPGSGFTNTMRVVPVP
# Pyruvate kinase (Leishmania mexicana), sequence (Q27686 2-499 E452W): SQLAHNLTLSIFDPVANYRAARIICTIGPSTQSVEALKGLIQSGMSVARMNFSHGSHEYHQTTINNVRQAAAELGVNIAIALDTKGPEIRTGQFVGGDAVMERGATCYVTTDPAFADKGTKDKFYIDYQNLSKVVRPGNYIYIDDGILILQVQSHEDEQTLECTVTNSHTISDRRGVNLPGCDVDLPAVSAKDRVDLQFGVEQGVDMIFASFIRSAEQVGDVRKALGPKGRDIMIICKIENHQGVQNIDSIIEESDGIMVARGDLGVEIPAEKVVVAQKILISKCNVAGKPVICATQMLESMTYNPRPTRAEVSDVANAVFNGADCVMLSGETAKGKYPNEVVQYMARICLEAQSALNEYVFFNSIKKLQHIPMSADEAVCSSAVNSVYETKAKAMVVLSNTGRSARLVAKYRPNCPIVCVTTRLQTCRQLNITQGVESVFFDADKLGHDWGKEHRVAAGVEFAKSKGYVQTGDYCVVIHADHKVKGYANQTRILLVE
smiles,measurement,setting,value
CC(C)NCC(O)COc1ccc(COCCOC(C)C)cc1 (configuration not stated),outcome,[1],inactive
Cc1[nH]c(=O)c(C#N)cc1-c1ccncc1,outcome,[1],inactive
O=c1[nH]cnc2[nH]ncc12,outcome,[2],inactive
same,outcome,[3],inactive
same,outcome,[4],inactive
same,outcome,[1],inactive
same,outcome,[5],inactive
same,outcome,[6],inactive
same,outcome,[7],inactive
same,outcome,[8],inactive
same,outcome,[9],inactive
CC(C)(Sc1ccc(CCN(CCCCC2CCCCC2)C(=O)NC2CCCCC2)cc1)C(=O)O,outcome,[1],inactive
O=NN(CCCl)C(=O)NCCCl,outcome,[1],inactive
CN1CCN(CCCN2c3ccccc3Sc3ccc(C(F)(F)F)cc32)CC1,outcome,[1],inactive
NNCCc1ccccc1,outcome,[1],inactive
NC[C@H](O)c1ccc(O)c(O)c1,outcome,[1],inactive
OC(CN1CCC(Cc2ccc(F)cc2)CC1)c1ccc(Cl)cc1 (configuration not stated),outcome,[1],inactive
Nc1nc2ccc(OC(F)(F)F)cc2s1,outcome,[1],inactive
same,outcome,[10],inactive
Nc1nc2c(ncn2COCCO)c(=O)[nH]1,outcome,[1],inactive
CCCC(CCC)C(=O)O,outcome,[2],inactive
same,outcome,[4],inactive
same,outcome,[1],inactive
same,outcome,[5],inactive
same,outcome,[7],inactive
same,outcome,[8],inactive
same,outcome,[9],inactive
CCCCNc1cc(C(=O)O)cc(S(N)(=O)=O)c1Oc1ccccc1,outcome,[1],inactive
Cc1cn[nH]c1,outcome,[1],inactive
Cc1[nH]c(=O)c(C#N)cc1-c1ccc2nccn2c1,outcome,[1],inactive
Cc1oncc1C(=O)Nc1ccc(C(F)(F)F)cc1,outcome,[1],inactive
N[C@@H]1CONC1=O,outcome,[1],inactive
O=C1CCc2cc(OCCCCc3nnnn3C3CCCCC3)ccc2N1,outcome,[1],inactive
Clc1cccc(Cl)c1NC1=NCCN1,outcome,[1],inactive
CCOC(=O)C1=C[C@@]2(CC)CCCN3CCc4c(n1c1ccccc41)[C@H]32,outcome,[1],inactive
N=c1nc(N2CCCCC2)cc(N)n1O,outcome,[1],inactive
NS(=O)(=O)c1cc2c(cc1Cl)NC=NS2(=O)=O,outcome,[2],inactive
same,outcome,[3],inactive
same,outcome,[4],inactive
same,outcome,[1],inactive
same,outcome,[5],inactive
same,outcome,[7],inactive
same,outcome,[8],inactive
same,outcome,[9],inactive
Cn1cnc([N+](=O)[O-])c1Sc1ncnc2nc[nH]c12,outcome,[2],inactive
same,outcome,[3],inactive
same,outcome,[4],inactive
same,outcome,[1],inactive
same,outcome,[5],inactive
same,outcome,[6],inactive
same,outcome,[7],inactive
same,outcome,[8],inactive
Nc1ccc(S(=O)(=O)Nc2ccnn2-c2ccccc2)cc1,outcome,[1],inactive
CC(=O)Oc1ccccc1C(=O)O,outcome,[2],inactive
same,outcome,[3],inactive
same,outcome,[4],inactive
same,outcome,[1],inactive
same,outcome,[5],inactive
same,outcome,[6],inactive
same,outcome,[7],inactive
same,outcome,[8],inactive
same,outcome,[9],inactive
NCCc1ccc(O)c(O)c1,outcome,[1],inactive
CCOC(=O)N1CCC(=C2c3ccc(Cl)cc3CCc3cccnc32)CC1,outcome,[1],inactive
NC(N)=NC(=O)c1nc(Cl)c(N)nc1N,outcome,[2],inactive
same,outcome,[3],inactive
same,outcome,[4],inactive
same,outcome,[1],inactive
same,outcome,[5],inactive
same,outcome,[6],inactive
same,outcome,[7],inactive
same,outcome,[8],inactive
same,outcome,[9],inactive
O=c1n(CCCN2CCN(c3cccc(Cl)c3)CC2)nc2ccccn12,outcome,[1],inactive
C[C@]12CCC(=O)C=C1CC[C@@H]1[C@@H]2[C@@H](O)C[C@@]2(C)[C@H]1CC[C@]2(O)C(=O)CO,outcome,[1],inactive
NC(=O)c1cnccn1,outcome,[2],inactive
same,outcome,[3],inactive
same,outcome,[4],inactive
same,outcome,[1],inactive
same,outcome,[5],inactive
same,outcome,[6],inactive
same,outcome,[7],inactive
same,outcome,[8],inactive
same,outcome,[9],inactive
Cc1ccc(N(CC2=NCCN2)c2cccc(O)c2)cc1,outcome,[1],inactive
CNC[C@H](O)c1cccc(O)c1,outcome,[1],inactive
C1COC(NC(C2CC2)C2CC2)=N1,outcome,[1],inactive
